# Screening results: PubChem BioAssay, National Center for Advancing Translational Sciences (NCATS)
# GLP-1R inv ag – acts as inverse agonist at human GLP-1 receptor | Potency, µM (series often up to 38.3 µM), for inactives: at the highest dose activity change, negative = inhibition, hits mostly inhibitors | 1.6% of 410,000 active | HEK293 GLP-1R CRE-luciferase, luminescence, 24 h; GLP-1R form is constitutively active; further: potency means the concentration at half of the fitted maximal effect; on the % scale 0 is the no-effect control and ±100 the full control effect; nearly all actives have a fitted effect of over 55% in size
#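 Seeding at 200 cells/uL, 12 h culture, 24 hr compound treatment, then luciferase reagent and a luminescence read; cells are HEK293 stably expressing a constitutively active GLP-1R plus cAMP-responsive luciferase.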
# PTHR1 agonist – agonists of human PTHR1 parathyroid hormone receptor; AID 743266; HEK293 GP2 PTHR1 cells, GloSensor cAMP luminescence, 1 h; 0.075% of 410,000 active; Potency, µM (series often up to 115 µM), inactives show at the highest dose activation, actives largely listed as activators; further: potency means the concentration at half of the fitted maximal effect; nearly all actives have a fitted effect of over 55% in size
# Target sequence (Q03431 whole entry, looked up): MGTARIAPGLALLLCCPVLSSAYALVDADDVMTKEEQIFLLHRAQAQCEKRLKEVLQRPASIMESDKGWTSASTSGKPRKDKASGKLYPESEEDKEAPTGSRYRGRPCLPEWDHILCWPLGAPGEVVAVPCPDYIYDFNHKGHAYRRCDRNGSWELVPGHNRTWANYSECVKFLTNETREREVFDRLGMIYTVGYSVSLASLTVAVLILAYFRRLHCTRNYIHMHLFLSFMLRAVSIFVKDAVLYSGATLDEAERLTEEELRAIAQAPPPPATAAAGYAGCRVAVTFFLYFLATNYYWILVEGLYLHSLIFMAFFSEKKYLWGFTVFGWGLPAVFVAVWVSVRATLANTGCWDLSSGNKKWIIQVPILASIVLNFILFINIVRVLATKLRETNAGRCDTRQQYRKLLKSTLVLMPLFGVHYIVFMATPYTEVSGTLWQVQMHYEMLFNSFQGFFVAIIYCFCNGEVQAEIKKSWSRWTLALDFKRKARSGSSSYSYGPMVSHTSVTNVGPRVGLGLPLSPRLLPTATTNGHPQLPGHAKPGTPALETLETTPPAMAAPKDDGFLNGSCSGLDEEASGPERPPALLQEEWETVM
#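 HEK-293-derived GP2 cells expressing PTHR1 and a GloSensor cAMP reporter, 3,000/well, plated overnight, given luciferin plus IBMX (each 0.5 mM as added) for 1 h at 37 °C, then compound for 1 h at 37 °C. Luminescence was read after 15 min at room temperature.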
# GLP-1R agonist – agonists of human GLP-1 receptor; 0.007% of 380,000 active; P43220; Potency, µM (top dose mostly 45.6 µM), for inactives: at the top dose activation, actives largely listed as activators; HEK293 GLP-1R CRE-luciferase, luminescence, 4-6 h; cells express a hypersensitive GLP-1R form; AID 624172; further: potency means the concentration at half of the fitted maximal effect; % of control where 0% means no effect
# TRHR agonist – activates the human TRH receptor | P34981 | TRHR cells, calcium flux fluo-8, FDSS agonist mode | activation, % at 2 µM | 0.18% of 360,000 active | AID 493084; in the data active means activation above about 30%; further: 0% is about no effect
#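 In this calcium-flux screen, cells bearing human TRHR are dye-loaded with fluo-8, baselined for 10 cycles, then exposed to library compounds; positive kinetic calcium responses during the agonist phase mark hits, with TRH as control.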
# GLP1R cytotox – cytotoxicity counter-screen for GLP-1 receptor inverse agonists | HEK293 cAMP-luciferase reporter cells, luminescence, 24 h | Potency, µM (titrated, usually from 38.3 µM), for the others: at the top dose activity change, negative = inhibition, usual class: inhibitors | 0.13% of 410,000 active;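 further: loss of luciferase light is scored as toxicity; potency means the concentration at half of the fitted maximal effect; on the % scale 0 is the no-effect control and ±100 the full control effect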
#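 1536-well qHTS counterscreen of the MLSMR; 200 cells/uL, 12 h pre-incubation, 23 nL cpd, 24 h at 37 deg C 5% CO2, luciferase detection reagent, 12 min RT, luminescence. Inhibition = undesired.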
# TRHR enhancer – allosterically enhances the human TRH receptor; P34981; TRHR cells, fluo-8 calcium fluorescence, EC20 TRH enhancement; AID 493056; enhancement, % at 2 µM; 0.66% of 360,000 active; in the data active means enhancement above about 30%; further: 0% is about no effect
#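 Enhancer read-out: after compound pinning and an initial kinetic agonist-mode read, an EC20 of TRH (10 nM final) was injected and fluo-8 calcium signal (Ex 480/Em 530) followed at 1 s/cycle for 100 cycles in TRHR-expressing cells.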
# The depositor's hits bear a star; i = inactive; u = inconclusive; x = no result shown; [ ] = dose if it differs, or a comment. Shown are actives, neighbours in structure and some others; about 2.4% of the full set was active somewhere. Unless noted, the call rests on the fitted dose curve; in most records, active means well fitted curve in the direction sought with a large enough effect; inconclusive means small, poorly fitted or top-dose-only effect, or another doubt; inactive means no such curve, though single readings can be large; an effect the other way counts as inactive or inconclusive.
SMILES,GLP-1R inv ag,PTHR1 agonist,GLP-1R agonist,TRHR agonist,GLP1R cytotox,TRHR enhancer
Cc1ccc(O)c(CN(C)Cc2cc(C)ccc2O)c1,13µM*,i,6%,x,-21%,x
CCn1c2ccccc2c2cc(NC(=O)CNCC3CCCO3)ccc21 (stereo not given),10µM*,i,10%,0,-11%,-4
CC#CC(=O)N1CCC(Oc2cccc(C(=O)NCc3ccccn3)c2)CC1,8%,i,4%,0,-6%,-11
COc1ccc(C(=O)NC(C)C2CC3CCC2C3)c(OC)c1 (stereo not given),10µM*,i,-1%,0,3%,17
Cc1c(C(=O)N(Cc2cccc(F)c2)C2CCS(=O)(=O)C2)oc2cc(Br)ccc12 (stereo not given),u,-13%,x,1,1%,-7
CCNc1ccc(Br)cc(C(=O)/C=C/c2ccc(Cl)cc2)c1=O,2.8µM*,-30%,0%,3,-13%,0
Cc1ccc(C2c3[nH]c4ccccc4c3CCN2C(=O)Nc2ccc(C)c(C)c2)cc1 (stereo not given),7.9µM*,-15%,x,1,-8%,3
CCCc1nc2c(C)cc(C)cc2c(N)c1CC,0%,i,6%,0,-16%,0
O=S(=O)(c1ccccc1)c1nc(-c2ccco2)oc1NCCN1CCOCC1,5%,i,10%,0,-7%,13
CC(=O)c1sc2c(c1OC(=O)c1ccc(Cl)cc1Cl)c(=O)n(-c1ccccc1)c(=S)n2-c1ccccc1,7.9µM*,i,-7%,-2,14%,2
OCCNc1nc(Nc2ccc(Br)cc2)nc2ccccc12,2µM*,-8%,-1%,1,5%,3
O=C1CN(C(=O)c2ccc(Br)o2)C(c2ccccc2)c2cc(Br)ccc2N1 (stereo not given),7.1µM*,-34%,-4%,1,-19%,-7
CC(C)c1ccc(NC(=O)c2cc(S(=O)(=O)NCCC3=CCCCC3)ccc2F)cc1,u,-22%,x,1,-6%,8
O=C(Nc1ccc(F)c(Cl)c1)C1Cc2ccccc2CN1S(=O)(=O)c1ccc(F)cc1 (stereo not given),10µM*,-29%,x,2,-5%,3
CCC(C(=O)Nc1cccc(S(=O)(=O)N(C)c2ccccc2)c1)c1ccccc1 (stereo not given),7.1µM*,-19%,-3%,1,5%,1
O=C(Nc1ccc(S(=O)(=O)N2CCCC2)cc1)Nc1ccc(F)cc1F,u,-28%,8%,x,-16%,x
Cc1ccc(CC#N)c(-c2c(CC#N)ccc(C)c2C)c1C,u,-27%,13%,x,6%,x
Cc1ccccc1OCC(=O)Nc1ccc(N2CCN(C)CC2)c(Cl)c1,4.5µM*,-18%,12%,2,-4%,3
Cc1c(C)n2c(SCC(=O)N3CCC(C)CC3)nnc2[nH]c1=O,-18%,-7%,1%,0,-6%,9
CC1(CC(=O)N/N=C/c2ccc(OCc3ccc(Cl)cc3Cl)cc2)OCCCO1,8.9µM*,-7%[57.5 µM],5%,0,-22%,-6
O=C(CN(c1cccc(Br)c1)S(=O)(=O)c1ccccc1)N1CCc2ccccc2C1,10µM*,-16%,x,0,4%,6
CC(=O)c1nc2ccccc2n1CCc1ccccc1,u,-8%,19%,1,1%,1
CN1CCC(N(C)S(=O)(=O)c2ccc(NC(=O)Cc3ccc(F)cc3)cc2)CC1,u,-7%,-4%,1,-13%,-3
COc1cc(OC)cc(C(=O)Oc2c(CN3CCOCC3)cc(Cl)c3cccnc23)c1,10µM*,i,0%,0,u,18
Cc1cc(C(=O)NCc2ccco2)sc1C,-17%,-15%,-1%,0,4%,0
SMILES,GLP-1R inv ag,PTHR1 agonist,GLP-1R agonist,TRHR agonist,GLP1R cytotox,TRHR enhancer
CC1=Nc2cc(C(=O)NCCCN3CCOCC3)ccc2Sc2c(C)ccc(C)c21,8.9µM*,i,10%,0,-18%,2
CN(C)CCOC1c2ccccc2CCc2ccc3ccccc3c21 (stereo not given),5.6µM*,-12%,2%,x,u,x
Cc1ccccc1CNC(=O)c1oc2c(c1C)-c1nn(Cc3ccc(Cl)cc3)cc1CC2,10µM*,-30%,x,0,1%,-4
CC(C)(C)c1ccc(S(=O)(=O)N2CCN(C3CCCC3)CC2)cc1,10%,-21%,6%,0,4%,1
Cc1cc(N2CCCCC2)nc(N)n1,-25%,-13%,-5%,42*,4%,-5
O=C(Nc1ccccc1C(=O)Nc1nnc(C(F)(F)F)s1)c1ccccc1,u,-40%,-6%,2,3.2µM*,-4
Cc1ccc(OCCCCCCN2CCNCC2)cc1,2.2µM*,-22%,14%,x,-25%,x
COc1ccccc1-n1c(SCC(=O)O)nc2c(sc(=S)n2-c2ccccc2C)c1=O,-8%,i,-1%,0,3%,8
Cc1sc2nc(SCC(=O)N3CC(C)OC(C)C3)n(C)c(=O)c2c1C (stereo not given),25%,i,19%,0,-3%,4
CC1(C)Cc2nc3sc4c(N(CCO)CCO)nnnc4c3cc2CO1,69%,-11%,13%,0,0%,30*
Cc1ccccc1-c1nc(CS(=O)(=O)CC(=O)N2CCCCC2)c(C)o1,u,-23%,-1%,0,0%,33*
Cc1c(Cl)cccc1Nc1nc(N)nc(CN2CCCCCC2)n1,1%,i,-5%,1,4%,2
Cc1ccc(NC(=O)COC(=O)c2c(-c3ccccc3)noc2C)cc1,10µM*,-43%,11%,0,-9%,-5
O=C(O)c1ccc(Cl)c(NCc2ccncc2)c1,1%,i,1%,1,-15%,11
Cc1cc2c(cc1C)CSC(c1ccccc1OC(=O)C(C)C)SC2,10µM*,-14%,1%,0,-15%,-2
Cc1ccc(Cc2c(-c3ccc(C)cc3)nc3ccc(Cl)cn23)cc1,10µM*,i,-3%,x,-4%,x
O=C(Nc1ccccc1)C1=C(c2ccccc2)S(=O)(=O)CCS1(=O)=O,-72%,-32%,-8%,1,u,0
CCOC(=O)c1nn(-c2ccccc2)c(=O)c2c(N)sc(C)c12,x,x,x,-1,x,-10
